In paper PMC7862700, “An all-to-all approach to the identification of sequence-specific readers for epigenetic DNA modifications on cytosine”:

What was measured:
Assay in all cases: DAPPL (digital affinity profiling via proximity ligation, sequencing); 10 mM Tris-HCl pH 7.5, 50 mM NaCl, 1 mM DTT, 4% glycerol, room temperature, 30 min; GST-TFs on glutathione beads, 16-mer random dsDNA library, 0.1% formaldehyde crosslink after washing; high values mean tight binding
FLI1 = biological target: T1, FLI1 (Homo sapiens, UniProt Q01543 1-452); details: protein: recombinant; tags: N-terminal GST; dsDNA, one strand shown
T1 sequence: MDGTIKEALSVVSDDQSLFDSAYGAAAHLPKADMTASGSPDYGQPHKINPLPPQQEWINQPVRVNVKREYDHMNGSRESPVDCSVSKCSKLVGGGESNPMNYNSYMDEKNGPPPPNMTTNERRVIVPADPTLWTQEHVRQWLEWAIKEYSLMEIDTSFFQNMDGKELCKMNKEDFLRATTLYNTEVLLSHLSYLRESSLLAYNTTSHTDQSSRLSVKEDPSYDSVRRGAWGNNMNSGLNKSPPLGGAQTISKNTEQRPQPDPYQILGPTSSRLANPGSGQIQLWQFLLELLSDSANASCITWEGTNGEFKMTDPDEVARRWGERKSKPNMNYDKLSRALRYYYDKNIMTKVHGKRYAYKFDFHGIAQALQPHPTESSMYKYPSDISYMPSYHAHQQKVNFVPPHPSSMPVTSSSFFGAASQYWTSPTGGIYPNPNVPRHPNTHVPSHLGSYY
Outline: (§1)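 Pools of DNA-barcoded human transcription factors, expressed in yeast as GST fusions on glutathione beads and combined with a tag-only sample, were incubated with 200 nmole of a 16-mer random double-stranded DNA library. Incubation took 30 min at room temperature in Tris/NaCl/DTT/glycerol buffer and was followed by washing, 0.1% formaldehyde crosslinking, proximity ligation (BsaI/T4 ligase, 1 h, 37 °C), PCR amplification and sequencing on an Illumina NextSeq500. Binding signal is the ratio of a hexamer's read frequency for a factor to its frequency for the tag-only sample.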

ELK1 = biological target: T2, ELK1 (Homo sapiens, UniProt P19419 1-428); details: protein: recombinant; tags: N-terminal GST; dsDNA, one strand shown
T2 sequence: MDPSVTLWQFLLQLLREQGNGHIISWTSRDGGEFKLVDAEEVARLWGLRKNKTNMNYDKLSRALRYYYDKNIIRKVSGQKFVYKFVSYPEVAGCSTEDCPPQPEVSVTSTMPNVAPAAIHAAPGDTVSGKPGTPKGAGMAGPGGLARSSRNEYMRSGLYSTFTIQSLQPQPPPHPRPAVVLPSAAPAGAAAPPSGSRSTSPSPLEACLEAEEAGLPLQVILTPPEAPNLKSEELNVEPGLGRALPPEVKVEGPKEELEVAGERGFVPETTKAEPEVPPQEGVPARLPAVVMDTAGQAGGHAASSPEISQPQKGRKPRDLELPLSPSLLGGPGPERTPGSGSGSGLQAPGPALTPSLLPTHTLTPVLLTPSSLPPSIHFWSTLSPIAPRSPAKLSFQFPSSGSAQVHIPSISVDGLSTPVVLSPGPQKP
Outline: as §1

GABPA = biological target: T3, GABPA (Homo sapiens, UniProt Q06546 1-454); details: protein: recombinant; tags: N-terminal GST; dsDNA, one strand shown
T3 sequence: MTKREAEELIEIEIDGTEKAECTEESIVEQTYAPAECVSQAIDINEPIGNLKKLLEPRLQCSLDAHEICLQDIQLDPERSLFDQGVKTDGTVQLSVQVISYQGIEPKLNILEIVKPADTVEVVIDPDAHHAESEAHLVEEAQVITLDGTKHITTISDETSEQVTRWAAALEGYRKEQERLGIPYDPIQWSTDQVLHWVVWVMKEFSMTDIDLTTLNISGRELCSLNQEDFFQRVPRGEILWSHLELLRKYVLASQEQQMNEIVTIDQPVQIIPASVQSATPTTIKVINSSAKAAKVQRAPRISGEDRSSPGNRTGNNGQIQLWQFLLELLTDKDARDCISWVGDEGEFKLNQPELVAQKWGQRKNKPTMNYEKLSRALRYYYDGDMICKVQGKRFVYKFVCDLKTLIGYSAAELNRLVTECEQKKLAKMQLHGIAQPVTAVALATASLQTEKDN
Outline: as §1

ERG = biological target: T4, ERG (Homo sapiens, UniProt P11308 1-479); details: protein: recombinant; tags: N-terminal GST; dsDNA, one strand shown
T4 sequence: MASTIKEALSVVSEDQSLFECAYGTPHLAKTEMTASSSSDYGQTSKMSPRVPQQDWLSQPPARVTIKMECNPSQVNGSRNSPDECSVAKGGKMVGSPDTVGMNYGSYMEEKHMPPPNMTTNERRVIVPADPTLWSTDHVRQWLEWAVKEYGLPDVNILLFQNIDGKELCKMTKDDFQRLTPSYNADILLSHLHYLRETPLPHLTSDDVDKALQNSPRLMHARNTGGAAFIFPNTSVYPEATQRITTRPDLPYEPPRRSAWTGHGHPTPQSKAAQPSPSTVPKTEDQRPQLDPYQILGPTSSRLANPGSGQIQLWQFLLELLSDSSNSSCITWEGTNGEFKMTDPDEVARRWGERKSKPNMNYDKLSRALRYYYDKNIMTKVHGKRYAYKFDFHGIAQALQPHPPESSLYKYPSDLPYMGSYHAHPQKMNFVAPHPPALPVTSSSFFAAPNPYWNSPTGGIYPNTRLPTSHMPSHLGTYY
Outline: as §1

ELF1 = ELF1 (Homo sapiens, UniProt P32519 1-619); details: protein: recombinant; tags: N-terminal GST; dsDNA, one strand shown
Outline: as §1

EHF = biological target: T5, EHF (Homo sapiens, UniProt Q9NZC4 1-300); details: protein: recombinant; tags: N-terminal GST; dsDNA, one strand shown
T5 sequence: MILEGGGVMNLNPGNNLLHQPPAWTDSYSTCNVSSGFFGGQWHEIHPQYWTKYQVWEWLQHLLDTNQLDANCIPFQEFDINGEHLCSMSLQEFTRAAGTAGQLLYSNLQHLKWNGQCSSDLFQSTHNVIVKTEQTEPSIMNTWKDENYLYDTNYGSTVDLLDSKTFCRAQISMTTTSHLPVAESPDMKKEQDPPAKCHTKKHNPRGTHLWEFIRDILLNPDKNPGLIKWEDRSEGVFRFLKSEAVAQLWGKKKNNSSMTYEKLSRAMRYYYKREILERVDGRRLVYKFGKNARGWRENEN
Outline: as §1

SPI1 = SPI1 (Homo sapiens, UniProt P17947 1-270); details: protein: recombinant; tags: N-terminal GST; dsDNA, one strand shown
Outline: as §1

SPIB = SPIB (Homo sapiens, UniProt Q01892 1-262); details: protein: recombinant; tags: N-terminal GST; dsDNA, one strand shown
Outline: as §1

ELK3 = biological target: T6, ELK3 (Homo sapiens, UniProt P41970 1-407); details: protein: recombinant; tags: N-terminal GST; dsDNA, one strand shown
T6 sequence: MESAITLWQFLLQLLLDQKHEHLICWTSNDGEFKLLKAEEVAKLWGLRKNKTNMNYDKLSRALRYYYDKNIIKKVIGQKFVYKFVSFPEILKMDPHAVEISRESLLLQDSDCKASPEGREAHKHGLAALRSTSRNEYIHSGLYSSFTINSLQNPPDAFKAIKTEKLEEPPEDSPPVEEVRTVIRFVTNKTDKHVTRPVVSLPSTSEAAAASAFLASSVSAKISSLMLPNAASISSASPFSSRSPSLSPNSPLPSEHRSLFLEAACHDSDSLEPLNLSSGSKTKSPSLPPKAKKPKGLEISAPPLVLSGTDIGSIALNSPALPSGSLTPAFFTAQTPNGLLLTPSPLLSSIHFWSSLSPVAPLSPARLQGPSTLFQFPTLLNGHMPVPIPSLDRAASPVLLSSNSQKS
Outline: as §1

FEV = biological target: T7, FEV (Homo sapiens, UniProt Q99581 1-238); details: protein: recombinant; tags: N-terminal GST; dsDNA, one strand shown
T7 sequence: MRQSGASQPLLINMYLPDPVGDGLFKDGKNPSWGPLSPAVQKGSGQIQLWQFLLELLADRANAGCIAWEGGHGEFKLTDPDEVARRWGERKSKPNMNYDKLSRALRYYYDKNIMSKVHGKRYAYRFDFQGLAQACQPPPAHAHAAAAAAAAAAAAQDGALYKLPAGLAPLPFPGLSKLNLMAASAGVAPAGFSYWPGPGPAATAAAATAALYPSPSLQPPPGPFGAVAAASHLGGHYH
Outline: as §1

ETV5 = ETV5 (Homo sapiens, UniProt P41161 1-510); details: protein: recombinant; tags: N-terminal GST; dsDNA, one strand shown
Outline: as §1

HSF1 = HSF1 (Homo sapiens, UniProt Q00613 1-529); details: protein: recombinant; tags: N-terminal GST; chain copies: 3; dsDNA, one strand shown
Outline: as §1

SPIC = biological target: T8, SPIC (Homo sapiens, UniProt Q8N5J4 1-248); details: protein: recombinant; tags: N-terminal GST; dsDNA, one strand shown
T8 sequence: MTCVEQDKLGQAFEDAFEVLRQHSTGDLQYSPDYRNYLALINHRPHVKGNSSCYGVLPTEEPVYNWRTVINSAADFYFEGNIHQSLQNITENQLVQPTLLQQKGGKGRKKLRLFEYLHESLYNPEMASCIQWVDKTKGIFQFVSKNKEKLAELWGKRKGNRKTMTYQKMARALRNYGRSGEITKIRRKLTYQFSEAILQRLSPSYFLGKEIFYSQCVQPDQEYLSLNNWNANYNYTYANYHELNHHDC
Outline: as §1

ELF4 = ELF4 (Homo sapiens, UniProt Q99607 1-663); details: protein: recombinant; tags: N-terminal GST; dsDNA, one strand shown
Outline: as §1

ELK4 = biological target: T9, ELK4 (Homo sapiens, UniProt P28324-2 1-405); details: protein: recombinant; tags: N-terminal GST; dsDNA, one strand shown
T9 sequence: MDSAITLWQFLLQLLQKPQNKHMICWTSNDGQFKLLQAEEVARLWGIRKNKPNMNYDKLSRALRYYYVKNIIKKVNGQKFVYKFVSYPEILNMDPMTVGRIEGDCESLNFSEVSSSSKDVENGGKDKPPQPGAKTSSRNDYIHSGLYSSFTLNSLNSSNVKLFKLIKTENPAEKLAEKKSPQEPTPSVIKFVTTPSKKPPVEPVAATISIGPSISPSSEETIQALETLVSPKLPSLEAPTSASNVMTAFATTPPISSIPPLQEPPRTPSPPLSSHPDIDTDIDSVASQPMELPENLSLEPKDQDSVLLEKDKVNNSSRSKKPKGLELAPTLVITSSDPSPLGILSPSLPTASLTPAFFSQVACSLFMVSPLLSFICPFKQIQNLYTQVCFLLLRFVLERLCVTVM
Outline: as §1

ETV2 = biological target: T10, ETV2 (Homo sapiens, UniProt O00321 1-342); details: protein: recombinant; tags: N-terminal GST; dsDNA, one strand shown
T10 sequence: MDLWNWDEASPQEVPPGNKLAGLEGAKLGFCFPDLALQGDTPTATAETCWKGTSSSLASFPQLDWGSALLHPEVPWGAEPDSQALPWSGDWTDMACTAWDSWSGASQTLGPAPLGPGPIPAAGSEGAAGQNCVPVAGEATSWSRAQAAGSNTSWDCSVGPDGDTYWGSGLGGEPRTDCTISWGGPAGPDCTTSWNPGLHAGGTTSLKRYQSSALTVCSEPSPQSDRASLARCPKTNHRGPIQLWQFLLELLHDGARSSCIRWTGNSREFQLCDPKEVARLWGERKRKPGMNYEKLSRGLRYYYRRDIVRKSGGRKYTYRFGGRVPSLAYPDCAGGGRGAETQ
Outline: as §1

ELF3 = biological target: T11, ELF3 (Homo sapiens, UniProt P78545 1-371); details: protein: recombinant; tags: N-terminal GST; dsDNA, one strand shown
T11 sequence: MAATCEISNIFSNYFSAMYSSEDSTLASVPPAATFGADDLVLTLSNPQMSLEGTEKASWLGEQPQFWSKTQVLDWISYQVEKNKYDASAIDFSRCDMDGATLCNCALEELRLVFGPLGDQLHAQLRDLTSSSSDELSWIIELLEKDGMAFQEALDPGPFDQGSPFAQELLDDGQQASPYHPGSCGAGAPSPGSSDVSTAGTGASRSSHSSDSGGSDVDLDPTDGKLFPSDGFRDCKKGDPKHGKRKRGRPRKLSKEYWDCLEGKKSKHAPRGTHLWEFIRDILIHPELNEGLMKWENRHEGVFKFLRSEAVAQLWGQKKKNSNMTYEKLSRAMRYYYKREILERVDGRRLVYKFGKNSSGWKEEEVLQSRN
Outline: as §1

CRX = CRX (Homo sapiens, UniProt O43186 1-299); details: protein: recombinant; tags: N-terminal GST; dsDNA, one strand shown
Outline: as §1

ETV1 = ETV1 (Homo sapiens, UniProt P50549 1-477); details: protein: recombinant; tags: N-terminal GST; dsDNA, one strand shown
Outline: as §1

Sequence of ETV1 (P50549 whole entry): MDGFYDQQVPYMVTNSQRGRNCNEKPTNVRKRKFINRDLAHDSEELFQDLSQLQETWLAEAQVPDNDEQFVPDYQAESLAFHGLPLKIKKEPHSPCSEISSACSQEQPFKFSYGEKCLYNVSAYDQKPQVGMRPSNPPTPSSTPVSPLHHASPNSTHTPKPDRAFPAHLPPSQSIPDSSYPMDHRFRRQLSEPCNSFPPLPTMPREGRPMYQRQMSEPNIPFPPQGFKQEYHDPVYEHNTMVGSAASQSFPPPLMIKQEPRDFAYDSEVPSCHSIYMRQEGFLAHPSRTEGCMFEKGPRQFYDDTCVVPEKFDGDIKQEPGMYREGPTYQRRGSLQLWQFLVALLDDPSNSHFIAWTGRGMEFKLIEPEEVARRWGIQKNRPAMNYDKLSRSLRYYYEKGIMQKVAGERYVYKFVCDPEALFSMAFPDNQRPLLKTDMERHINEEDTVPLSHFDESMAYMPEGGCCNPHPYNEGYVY
Sequence of ETV5 (P41161 whole entry): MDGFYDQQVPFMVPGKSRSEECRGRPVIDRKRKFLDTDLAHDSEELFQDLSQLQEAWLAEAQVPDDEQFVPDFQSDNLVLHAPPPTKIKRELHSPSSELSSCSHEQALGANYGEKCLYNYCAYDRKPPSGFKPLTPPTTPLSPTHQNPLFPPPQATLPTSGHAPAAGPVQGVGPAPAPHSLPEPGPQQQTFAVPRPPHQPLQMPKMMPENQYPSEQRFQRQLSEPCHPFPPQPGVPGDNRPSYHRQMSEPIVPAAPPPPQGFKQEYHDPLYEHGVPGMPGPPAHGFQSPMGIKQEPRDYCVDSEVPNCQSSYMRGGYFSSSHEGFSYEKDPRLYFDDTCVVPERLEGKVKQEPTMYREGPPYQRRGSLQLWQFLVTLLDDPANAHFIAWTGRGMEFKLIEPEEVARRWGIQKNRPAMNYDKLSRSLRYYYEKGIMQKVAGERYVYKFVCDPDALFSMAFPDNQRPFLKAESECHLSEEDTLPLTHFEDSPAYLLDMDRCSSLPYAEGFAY
Sequence of CRX (O43186 whole entry): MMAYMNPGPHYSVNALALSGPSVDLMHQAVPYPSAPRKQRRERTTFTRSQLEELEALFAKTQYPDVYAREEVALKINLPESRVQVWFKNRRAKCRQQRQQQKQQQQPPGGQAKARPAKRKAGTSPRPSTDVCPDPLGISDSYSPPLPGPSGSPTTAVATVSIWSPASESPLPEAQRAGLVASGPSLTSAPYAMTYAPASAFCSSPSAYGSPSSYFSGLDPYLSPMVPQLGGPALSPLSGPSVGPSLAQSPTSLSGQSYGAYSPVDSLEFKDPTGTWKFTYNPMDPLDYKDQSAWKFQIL
Sequence of ELF4 (Q99607 whole entry): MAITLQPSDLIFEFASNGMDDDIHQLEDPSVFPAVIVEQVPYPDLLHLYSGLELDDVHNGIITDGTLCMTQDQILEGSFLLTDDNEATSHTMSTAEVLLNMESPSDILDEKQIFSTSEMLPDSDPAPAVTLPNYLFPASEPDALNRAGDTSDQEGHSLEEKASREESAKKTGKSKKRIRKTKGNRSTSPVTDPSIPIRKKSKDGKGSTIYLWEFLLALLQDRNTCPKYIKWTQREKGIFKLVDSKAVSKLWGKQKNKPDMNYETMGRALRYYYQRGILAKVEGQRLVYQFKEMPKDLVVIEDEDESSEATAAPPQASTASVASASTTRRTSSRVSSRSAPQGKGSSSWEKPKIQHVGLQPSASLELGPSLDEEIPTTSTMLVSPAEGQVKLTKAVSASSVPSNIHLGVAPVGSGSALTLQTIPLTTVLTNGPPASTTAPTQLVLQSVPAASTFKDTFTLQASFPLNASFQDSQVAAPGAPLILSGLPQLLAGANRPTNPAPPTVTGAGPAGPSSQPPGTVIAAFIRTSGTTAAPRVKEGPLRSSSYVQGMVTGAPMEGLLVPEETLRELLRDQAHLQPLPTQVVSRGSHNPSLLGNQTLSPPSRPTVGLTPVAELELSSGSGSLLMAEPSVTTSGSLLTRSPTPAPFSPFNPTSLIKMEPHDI
Sequence of SPIB (Q01892 whole entry): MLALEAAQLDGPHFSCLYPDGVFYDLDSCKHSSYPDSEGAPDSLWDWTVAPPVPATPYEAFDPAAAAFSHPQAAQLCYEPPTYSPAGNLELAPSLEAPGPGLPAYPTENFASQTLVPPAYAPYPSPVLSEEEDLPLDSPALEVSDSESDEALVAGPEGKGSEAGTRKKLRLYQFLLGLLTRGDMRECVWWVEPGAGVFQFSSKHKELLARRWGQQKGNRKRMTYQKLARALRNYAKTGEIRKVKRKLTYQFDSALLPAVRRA
Sequence of HSF1 (Q00613 whole entry): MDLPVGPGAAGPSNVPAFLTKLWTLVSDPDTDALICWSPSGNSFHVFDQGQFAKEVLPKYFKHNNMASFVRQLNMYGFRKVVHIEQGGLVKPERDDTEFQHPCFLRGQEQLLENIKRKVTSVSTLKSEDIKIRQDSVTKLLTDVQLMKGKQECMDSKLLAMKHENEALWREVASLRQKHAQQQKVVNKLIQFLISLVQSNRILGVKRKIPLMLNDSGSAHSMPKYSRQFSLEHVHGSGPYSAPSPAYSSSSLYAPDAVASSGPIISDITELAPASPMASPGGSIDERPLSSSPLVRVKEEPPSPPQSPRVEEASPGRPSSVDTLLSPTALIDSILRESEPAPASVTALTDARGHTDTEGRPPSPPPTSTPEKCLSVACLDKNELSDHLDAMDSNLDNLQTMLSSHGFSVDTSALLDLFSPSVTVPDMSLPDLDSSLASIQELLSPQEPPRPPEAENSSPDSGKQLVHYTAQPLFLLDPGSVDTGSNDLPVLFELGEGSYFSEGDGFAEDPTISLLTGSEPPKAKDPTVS
Sequence of ELF1 (P32519 whole entry): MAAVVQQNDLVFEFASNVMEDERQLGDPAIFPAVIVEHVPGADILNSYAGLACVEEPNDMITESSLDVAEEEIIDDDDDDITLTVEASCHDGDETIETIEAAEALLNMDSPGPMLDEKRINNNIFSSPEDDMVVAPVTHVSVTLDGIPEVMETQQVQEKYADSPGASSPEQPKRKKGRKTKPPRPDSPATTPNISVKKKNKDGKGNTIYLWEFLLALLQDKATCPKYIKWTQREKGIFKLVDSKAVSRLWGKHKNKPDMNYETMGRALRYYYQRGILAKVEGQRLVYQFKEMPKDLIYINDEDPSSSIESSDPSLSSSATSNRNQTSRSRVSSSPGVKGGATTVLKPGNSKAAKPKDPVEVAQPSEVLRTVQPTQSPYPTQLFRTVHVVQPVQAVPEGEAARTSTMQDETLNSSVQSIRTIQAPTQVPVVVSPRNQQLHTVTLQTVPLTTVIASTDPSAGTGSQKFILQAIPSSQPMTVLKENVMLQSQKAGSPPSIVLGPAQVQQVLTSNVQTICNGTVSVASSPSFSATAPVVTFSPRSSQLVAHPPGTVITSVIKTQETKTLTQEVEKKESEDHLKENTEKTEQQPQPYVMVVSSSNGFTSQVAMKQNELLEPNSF

**Q.** Which results are given for TATTGT?
**A.** binding signal (FLI1): 1.27 fold enrichment (6-mer frequency, TF over GST control); binding signal (ELK1): 1.32 fold enrichment (6-mer frequency, TF over GST control); binding signal (GABPA): 1.29 fold enrichment (6-mer frequency, TF over GST control); binding signal (ERG): 1.3 fold enrichment (6-mer frequency, TF over GST control); binding signal (ELF1): 1.28 fold enrichment (6-mer frequency, TF over GST control); binding signal (EHF): 1.23 fold enrichment (6-mer frequency, TF over GST control); binding signal (SPI1): 1.19 fold enrichment (6-mer frequency, TF over GST control); binding signal (SPIB): 1.28 fold enrichment (6-mer frequency, TF over GST control); binding signal (ELK3): 1.53 fold enrichment (6-mer frequency, TF over GST control); binding signal (FEV): 1.26 fold enrichment (6-mer frequency, TF over GST control); binding signal (ETV5): 1.33 fold enrichment (6-mer frequency, TF over GST control); binding signal (HSF1): 1.27 fold enrichment (6-mer frequency, TF over GST control); binding signal (SPIC): 1.45 fold enrichment (6-mer frequency, TF over GST control); binding signal (ELF4): 1.24 fold enrichment (6-mer frequency, TF over GST control); binding signal (ELK4): 1.36 fold enrichment (6-mer frequency, TF over GST control); binding signal (ETV2): 1.32 fold enrichment (6-mer frequency, TF over GST control); binding signal (ELF3): 1.23 fold enrichment (6-mer frequency, TF over GST control); binding signal (CRX): 1.47 fold enrichment (6-mer frequency, TF over GST control); binding signal (ETV1): 1.25 fold enrichment (6-mer frequency, TF over GST control)
